What all share (settings): mRNA level, 48 h; actives raise or lower the signal
Read-out in test [1]: MicroRNA 122 (MIR122), gene 406906
Put plainly: LTEA_HepaRG_MIR122: Life Technologies and Expression Analysis (LTEA) Assay for MicroRNA 122 (MIR122) using HepaRG (AID 2283516). Also: the transcript read is the microRNA miR-122. In short, it runs like this: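 HepaRG, 48 h exposure, 8-pt half-log from 100 uM, 0.5% DMSO; TaqMan qRT-PCR; bidirectional fit vs DMSO.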

Read-out in test [2]: matrix metalloproteinase-10 (MMP10), MMP10 (gene 4319)
Put plainly: LTEA_HepaRG_MMP10: Life Technologies and Expression Analysis (LTEA) Assay for matrix metalloproteinase-10 (MMP10) using HepaRG (AID 2283517). The gist of the method: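 HepaRG, collagen I, ~100,000 cells/well; serum-free induction medium; 48 h exposure, duplicate, 8-pt half-log to 100 uM, 0.5% DMSO. Readout: TaqMan qRT-PCR, normalized to ACTB/GAPDH/POLR2A; bidirectional fit vs DMSO.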

Read-out in another test: MYC, MYC (gene 4609)
In words: LTEA_HepaRG_MYC: Life Technologies and Expression Analysis (LTEA) Assay for MYC using HepaRG (AID 2283518). In short, it runs like this: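 Differentiated human HepaRG cells, plated 48 h then switched to serum-free induction medium, were exposed in duplicate for 48 h to 8-point half-log series up to 100 uM in 0.5% DMSO. MYC mRNA measured by qRT-PCR, normalized to ACTB/GAPDH/POLR2A.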

Read-out in test [3]: matrix metalloproteinase-3 (MMP3), MMP3 (gene 4314)
Put plainly: LTEA_HepaRG_MMP3: Life Technologies and Expression Analysis (LTEA) Assay for matrix metalloproteinase-3 (MMP3) using HepaRG (AID 2283519). In short, it runs like this: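 Differentiated human HepaRG cells, plated 48 h on collagen I, were exposed in duplicate for 48 h in serum-free induction medium to eight half-log concentrations up to 100 uM in 0.5% DMSO. MMP3 mRNA was quantified by TaqMan qRT-PCR, normalised to ACTB, GAPDH and POLR2A.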

Read-out in test [4]: Paternally Expressed 10 (PEG10), PEG10 (gene 23089)
In words: LTEA_HepaRG_PEG10: Life Technologies and Expression Analysis (LTEA) Assay for Paternally Expressed 10 (PEG10) using HepaRG (AID 2283520).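 As to AC50: PEG10 transcript by qRT-PCR normalised to ACTB GAPDH and POLR2A.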 In short, it runs like this:
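Chemicals tested on HepaRG cells for 48 h, highest concentration 100 uM. PEG10 expression assessed by qRT-PCR relative to DMSO control.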

Read-out in test [5]: Nuclear factor NF-kappa-B p105 subunit (Homo sapiens) (UniProt P19838)
In words: LTEA_HepaRG_NFKB1: Life Technologies and Expression Analysis (LTEA) Assay for Nuclear Factor Kappa B Subunit 1 (NFKB1) using HepaRG (AID 2283521).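 Also: TaqMan qRT-PCR transcript normalised to ACTB GAPDH and POLR2A housekeeping genes.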 The gist of the method: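 Differentiated human HepaRG cells were exposed for 48 h in serum-free induction medium to eight concentrations (top 100 uM, half-log steps, 0.5% DMSO), in duplicate. NFKB1 mRNA was measured by TaqMan qRT-PCR, normalized to ACTB/GAPDH/POLR2A, and fitted bidirectionally against DMSO.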

Read-out in test [6]: Protein phosphatase 2A (PPP2R4), PTPA (gene 5524)
Put plainly: LTEA_HepaRG_PPP2R4: Life Technologies and Expression Analysis (LTEA) Assay for Protein phosphatase 2A (PPP2R4) using HepaRG (AID 2283522). In short, it runs like this: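 Gene-expression endpoint in HepaRG hepatic cells: 48 h treatment across eight half-log concentrations up to 100 uM in 0.5% DMSO. PPP2R4 mRNA by qRT-PCR, normalized to three endogenous control genes.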

Read-out in test [7]: Phosphatase and tensin (PTEN), PTEN (gene 5728)
In words: LTEA_HepaRG_PTEN: Life Technologies and Expression Analysis (LTEA) Assay for Phosphatase and tensin (PTEN) using HepaRG (AID 2283523). In short, it runs like this: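 Differentiated human HepaRG cells, plated 48 h then switched to serum-free induction medium, were exposed in duplicate for 48 h to eight half-log concentrations up to 100 uM in 0.5% DMSO. PTEN mRNA measured by TaqMan qRT-PCR, normalized to ACTB/GAPDH/POLR2A, bidirectional fit versus DMSO.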

Read-out in test [8]: Pyruvate Dehydrogenase Kinase 4 (PDK4), PDK4 (gene 5166)
In words: LTEA_HepaRG_PDK4: Life Technologies and Expression Analysis (LTEA) Assay for Pyruvate Dehydrogenase Kinase 4 (PDK4) using HepaRG (AID 2283525). In short, it runs like this:
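Differentiated human HepaRG cells, pre-cultured 48 h, were exposed in duplicate for 48 h in serum-free induction medium to eight half-log concentrations up to 100 uM in 0.5% DMSO. PDK4 mRNA was quantified by qRT-PCR, normalized to ACTB, GAPDH and POLR2A, bidirectional fitting versus DMSO.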

Read-out in test [9]: NAD(P)H dehydrogenase [quinone] 1 (NQO1), NQO1 (gene 1728)
In words: LTEA_HepaRG_NQO1: Life Technologies and Expression Analysis (LTEA) Assay for NAD(P)H dehydrogenase [quinone] 1 (NQO1) using HepaRG (AID 2283526). The gist of the method: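 Human HepaRG hepatic cells received chemicals for 48 h in serum-free induction medium with 0.5% DMSO, up to 100 uM. Expression was assessed by TaqMan qRT-PCR against housekeeping controls and fitted bidirectionally against DMSO.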

Read-out in test [10]: Nuclear factor erythroid 2-related factor 2 (Homo sapiens) (UniProt Q16236)
In words: LTEA_HepaRG_NFE2L2: Life Technologies and Expression Analysis (LTEA) Assay for Nuclear factor erythroid 2-related factor 2 (NFE2L2) Transcription Factor using HepaRG (AID 2283527).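 As to outcome: TaqMan qRT-PCR transcript level normalised to ACTB GAPDH and POLR2A housekeeping genes.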 The gist of the method: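 Differentiated human HepaRG cells in serum-free induction medium were exposed for 48 h to eight concentrations (top 100 uM, half-log dilutions, 0.5% DMSO), in duplicate. NFE2L2 mRNA was quantified by TaqMan qRT-PCR, normalized to ACTB, GAPDH and POLR2A, with bidirectional fitting versus DMSO.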

Read-out in test [11]: Signal transducer and activator of transcription 3 (Homo sapiens) (UniProt P40763)
In words: LTEA_HepaRG_STAT3: Life Technologies and Expression Analysis (LTEA) Assay for Signal transducer and activator of transcription (STAT3) using HepaRG (AID 2283529). In short, it runs like this: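 Differentiated human HepaRG cells in serum-free induction medium were exposed in duplicate for 48 h to eight half-log concentrations up to 100 uM in 0.5% DMSO. STAT3 mRNA was quantified by TaqMan qRT-PCR, normalized to ACTB, GAPDH and POLR2A, and fitted bidirectionally against DMSO.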

Read-out in test [12]: solute carrier (SLCO1B1), SLCO1B1 (gene 10599)
Put plainly: LTEA_HepaRG_SLCO1B1: Life Technologies and Expression Analysis (LTEA) Assay for solute carrier (SLCO1B1) using HepaRG (AID 2283530). In short, it runs like this:
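Differentiated human HepaRG cells, plated 48 h, switched to serum-free induction medium and exposed in duplicate for 48 h to 8 half-log concentrations (top 100 uM) in 0.5% DMSO. SLCO1B1 mRNA by TaqMan qRT-PCR, normalized to ACTB/GAPDH/POLR2A.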

Read-out in test [13]: sulfotransferase 2A1 (SULT2A1), SULT2A1 (gene 6822)
Put plainly: LTEA_HepaRG_SULT2A1: Life Technologies and Expression Analysis (LTEA) Assay for sulfotransferase 2A1 (SULT2A1) using HepaRG (AID 2283531). In short, it runs like this:
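Differentiated human HepaRG cells in serum-free induction medium were exposed for 48 h to eight half-log concentrations (top 100 uM, 0.5% DMSO). SULT2A1 mRNA was measured by qRT-PCR, normalized to ACTB, GAPDH and POLR2A, and fitted bidirectionally against DMSO.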

Read-out in test [14]: Transforming Growth Factor (TGFA), TGFA (gene 7039)
In words: LTEA_HepaRG_TGFA: Life Technologies and Expression Analysis (LTEA) Assay for Transforming Growth Factor (TGFA) using HepaRG (AID 2283532). In short, it runs like this: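 Differentiated human HepaRG cells, plated 48 h then switched to serum-free induction medium, were exposed in duplicate for 48 h to 8-point half-log series from 100 uM in 0.5% DMSO. TGFA mRNA measured by qRT-PCR, normalized to ACTB/GAPDH/POLR2A, bidirectional fit versus DMSO.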

Read-out in test [15]: Transforming Growth Factor (TGFB1), TGFB1 (gene 7040)
In words: LTEA_HepaRG_TGFB1: Life Technologies and Expression Analysis (LTEA) Assay for Transforming Growth Factor (TGFB1) Transporter using HepaRG (AID 2283533). The gist of the method:
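Differentiated human HepaRG cells in serum-free induction medium were exposed in duplicate for 48 h to eight concentrations (top 100 uM, half-log steps, 0.5% DMSO). TGFB1 mRNA was quantified by qRT-PCR, normalized to ACTB, GAPDH, POLR2A, and fitted bidirectionally against DMSO.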

Read-out in a further test: TIMP1, TIMP1 (gene 7076)
In words: LTEA_HepaRG_TIMP1: Life Technologies and Expression Analysis (LTEA) Assay for TIMP1 using HepaRG (AID 2283534). The gist of the method:
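Differentiated human HepaRG cells in serum-free induction medium were exposed 48 h to chemicals (8 half-log concentrations, top 100 uM, 0.5% DMSO). TIMP1 mRNA was quantified by TaqMan qRT-PCR, normalized to ACTB/GAPDH/POLR2A; bidirectional fit versus DMSO.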

Read-out in test [16]: Tumor necrosis factor receptor 1 (TNFRSF1A), TNFRSF1A (gene 7132)
Put plainly: LTEA_HepaRG_TNFRSF1A: Life Technologies and Expression Analysis (LTEA) Assay for Tumor necrosis factor receptor 1 (TNFRSF1A) using HepaRG (AID 2283535). In short, it runs like this:
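Differentiated human HepaRG cells were exposed in duplicate for 48 h in serum-free induction medium to eight concentrations (top 100 uM, half-log steps, 0.5% DMSO). TNFRSF1A mRNA was quantified by qRT-PCR, normalized to ACTB, GAPDH and POLR2A, then fitted bidirectionally against DMSO.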

Read-out in test [17]: solute carrier (SLC22A1), SLC22A1 (gene 6580)
Put plainly: LTEA_HepaRG_SLC22A1: Life Technologies and Expression Analysis (LTEA) Assay for solute carrier (SLC22A1) using HepaRG (AID 2283524). The gist of the method: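 Human HepaRG cells were plated 48 h, switched to serum-free induction medium, then exposed in duplicate for 48 h to 8-point half-log series from 100 uM in 0.5% DMSO. SLC22A1 mRNA measured by qRT-PCR, normalized to ACTB/GAPDH/POLR2A, fitted bidirectionally versus DMSO.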

Calls of active or inactive are those of the source. The calls were made as follows: active = hit-call score of the fitted dose curve at least 0.9, where 1 is the maximum; inactive = score below 0.9.

Signal transducer and activator of transcription 3 (Homo sapiens), sequence (P40763 whole entry, looked up): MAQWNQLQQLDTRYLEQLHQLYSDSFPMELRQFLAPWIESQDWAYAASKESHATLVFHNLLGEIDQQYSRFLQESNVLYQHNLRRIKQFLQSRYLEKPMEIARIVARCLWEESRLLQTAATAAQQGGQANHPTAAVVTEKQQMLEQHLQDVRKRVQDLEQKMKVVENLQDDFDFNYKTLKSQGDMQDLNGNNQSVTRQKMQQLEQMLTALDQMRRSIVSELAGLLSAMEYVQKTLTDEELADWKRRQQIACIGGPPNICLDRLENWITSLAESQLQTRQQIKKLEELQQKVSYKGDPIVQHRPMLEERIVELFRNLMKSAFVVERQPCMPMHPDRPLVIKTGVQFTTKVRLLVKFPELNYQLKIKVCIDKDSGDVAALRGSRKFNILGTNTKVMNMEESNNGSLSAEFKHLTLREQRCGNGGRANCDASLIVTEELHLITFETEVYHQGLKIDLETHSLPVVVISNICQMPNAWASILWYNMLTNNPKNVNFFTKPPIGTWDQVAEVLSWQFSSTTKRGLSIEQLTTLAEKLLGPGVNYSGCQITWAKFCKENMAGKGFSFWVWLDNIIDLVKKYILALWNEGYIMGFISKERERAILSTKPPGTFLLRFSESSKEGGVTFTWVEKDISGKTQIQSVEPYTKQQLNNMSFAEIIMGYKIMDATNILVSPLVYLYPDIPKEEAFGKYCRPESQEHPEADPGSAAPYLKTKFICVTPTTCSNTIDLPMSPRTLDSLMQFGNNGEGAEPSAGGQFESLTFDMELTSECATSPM
Nuclear factor erythroid 2-related factor 2 (Homo sapiens), sequence (Q16236 whole entry, looked up): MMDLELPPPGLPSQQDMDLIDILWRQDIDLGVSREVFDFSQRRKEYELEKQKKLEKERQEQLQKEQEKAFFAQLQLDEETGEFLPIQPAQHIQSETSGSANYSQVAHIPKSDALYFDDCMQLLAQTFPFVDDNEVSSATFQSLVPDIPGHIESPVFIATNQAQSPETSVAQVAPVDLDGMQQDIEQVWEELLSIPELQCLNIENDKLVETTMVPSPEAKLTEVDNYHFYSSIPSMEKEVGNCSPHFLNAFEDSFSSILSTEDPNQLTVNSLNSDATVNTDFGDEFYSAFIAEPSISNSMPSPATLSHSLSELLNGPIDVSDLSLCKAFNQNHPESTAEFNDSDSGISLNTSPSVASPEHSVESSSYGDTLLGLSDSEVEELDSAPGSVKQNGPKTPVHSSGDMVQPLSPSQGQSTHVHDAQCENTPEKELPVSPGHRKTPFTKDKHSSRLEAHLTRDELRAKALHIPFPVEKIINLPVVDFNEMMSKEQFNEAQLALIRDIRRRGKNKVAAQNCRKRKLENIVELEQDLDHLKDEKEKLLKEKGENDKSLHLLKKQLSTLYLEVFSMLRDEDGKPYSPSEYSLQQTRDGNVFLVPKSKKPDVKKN
Nuclear factor NF-kappa-B p105 subunit (Homo sapiens), sequence (P19838 whole entry, looked up): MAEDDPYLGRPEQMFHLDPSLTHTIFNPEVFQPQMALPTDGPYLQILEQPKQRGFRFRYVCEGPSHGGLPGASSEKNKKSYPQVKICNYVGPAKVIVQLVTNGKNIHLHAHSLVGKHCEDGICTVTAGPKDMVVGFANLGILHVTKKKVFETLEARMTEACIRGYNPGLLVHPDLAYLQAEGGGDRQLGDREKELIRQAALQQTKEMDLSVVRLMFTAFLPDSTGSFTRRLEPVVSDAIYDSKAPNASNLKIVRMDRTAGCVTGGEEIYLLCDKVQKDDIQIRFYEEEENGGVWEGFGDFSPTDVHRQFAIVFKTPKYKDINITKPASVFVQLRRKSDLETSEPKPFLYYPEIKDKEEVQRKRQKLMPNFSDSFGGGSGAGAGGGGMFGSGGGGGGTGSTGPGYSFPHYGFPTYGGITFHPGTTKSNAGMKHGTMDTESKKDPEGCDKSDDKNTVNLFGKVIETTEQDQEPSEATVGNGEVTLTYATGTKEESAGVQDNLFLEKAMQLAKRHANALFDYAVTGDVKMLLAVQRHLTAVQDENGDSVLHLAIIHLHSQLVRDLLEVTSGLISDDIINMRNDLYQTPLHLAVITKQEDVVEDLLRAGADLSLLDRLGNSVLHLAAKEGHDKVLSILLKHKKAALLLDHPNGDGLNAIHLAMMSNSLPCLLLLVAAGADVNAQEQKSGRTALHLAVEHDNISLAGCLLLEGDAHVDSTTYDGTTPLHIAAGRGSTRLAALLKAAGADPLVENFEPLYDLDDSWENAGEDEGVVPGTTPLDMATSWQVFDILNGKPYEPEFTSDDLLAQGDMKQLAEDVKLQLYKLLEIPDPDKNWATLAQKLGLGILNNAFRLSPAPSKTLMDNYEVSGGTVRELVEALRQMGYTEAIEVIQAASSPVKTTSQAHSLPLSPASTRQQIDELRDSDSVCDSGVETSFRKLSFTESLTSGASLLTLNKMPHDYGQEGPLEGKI

As for `CC(C)N1C(=O)c2ccccc2NS1(=O)=O`, the outcome is “inactive” in [1]; “inactive” in test [2]; “inactive” with MYC, MYC (gene 4609); “inactive” in test [3]; “inactive” in [4]; “inactive” in test [5]. Further, the compound was classed as inactive in test [6], in [7], in test [8], in test [9], in test [10] and in [11]. Moreover, the outcome in [12] is “inactive”; in test [13], “inactive”; in [14] it was “inactive”; in test [15], “inactive”; with TIMP1, TIMP1 (gene 7076), “inactive”; in test [16], “inactive”.
The term AC50 denotes the concentration giving half of the maximal activity seen. In the case of `CCOC(=O)C(C)OC(=O)c1cc(Oc2ccc(C(F)(F)F)cc2Cl)ccc1[N+](=O)[O-]` (configuration not stated), the outcome in [1] was “inactive”; in test [2], “inactive”; in the test with MYC, MYC (gene 4609), “inactive”; in test [5], “inactive”; in [6] it was “inactive”; in test [7], “inactive”. The call in [17], in [9], in [10], in test [11], in test [12] and in test [13] was inactive. Besides, the outcome in [14] was “inactive”; in test [15], “inactive”; in the test with TIMP1, TIMP1 (gene 7076), “inactive”; in test [16], “inactive”. Besides, the concentration at half-maximal activity (AC50) in [4] was 9.92 µM (active); in test [8], 14.3 µM (active).
Consider `CCCN(CC)CC1COC2(CCC(C(C)(C)C)CC2)O1` (configuration not stated), for which the outcome in test [1] was “inactive”; in test [2], “inactive”; with MYC, MYC (gene 4609), “inactive”; in test [3], “inactive”; in test [4], “inactive”; in test [6], “inactive”. The compound was called inactive in test [7], in [17], in test [8], in test [9], in test [10] and in test [11]. In addition, the outcome in test [12] is “inactive”; in test [13], “inactive”; in [14], “inactive”; in test [15] it was “inactive”; in the test with TIMP1, TIMP1 (gene 7076), “inactive”; in [16] it was “inactive”.
With `COC(=O)NC(=S)Nc1ccccc1NC(=S)NC(=O)OC`, the outcome was “inactive” in test [1]; “inactive” in test [2]; “inactive” with MYC, MYC (gene 4609); “inactive” in test [3]; “inactive” in test [4]; “inactive” in test [6]. In addition, the call in [7], in [17], in [8], in [9], in [11] and in [12] was inactive. Also, the outcome in test [13] is “inactive”; in test [14], “inactive”; in test [15], “inactive”; in the test with TIMP1, TIMP1 (gene 7076), “inactive”; in [16], “inactive”. In addition, in test [10], the AC50 is 50 µM (active).

(Values after PubChem BioAssay (EPA / NIEHS).)
